Over roughly 18,000 sequences, “log2 normalized intensity” has its median near 0.36; the highest 2% begin near 7.3. Shown is part of a subset that was picked to be rich in the highest values.
Target: T1, HNF4alpha8 (COS-7 nuclear extract) (Homo sapiens, UniProt P41235-5 1-452)
T1 sequence: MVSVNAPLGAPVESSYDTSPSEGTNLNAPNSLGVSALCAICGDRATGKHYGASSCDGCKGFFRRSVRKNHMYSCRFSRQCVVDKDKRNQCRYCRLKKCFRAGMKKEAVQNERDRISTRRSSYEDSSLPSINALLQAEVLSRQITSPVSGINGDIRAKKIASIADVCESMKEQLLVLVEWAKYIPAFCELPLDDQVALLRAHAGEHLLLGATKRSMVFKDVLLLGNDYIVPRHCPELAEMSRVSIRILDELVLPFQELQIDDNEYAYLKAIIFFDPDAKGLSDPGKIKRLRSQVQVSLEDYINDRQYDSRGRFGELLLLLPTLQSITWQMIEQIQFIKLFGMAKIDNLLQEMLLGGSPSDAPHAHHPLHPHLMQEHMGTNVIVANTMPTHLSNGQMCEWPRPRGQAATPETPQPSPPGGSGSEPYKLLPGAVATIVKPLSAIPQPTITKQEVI
Assay: protein-binding microarray; COS-7 nuclear extract on double-stranded Agilent 4x180k PBM; binding buffer, salt, pH and temperature not given in the material; high values mean tight binding
Details: chain copies: 2; label: 3' end of strand 1 on the slide; dsDNA, one strand shown
Method in brief: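 Nuclear extracts of COS-7 cells transiently transfected with a human HNF4α isoform were applied to a custom Agilent SurePrint G3 4x180k array bearing ~44,000 double-stranded ~60-nt test sequences, each in quadruplicate. The bound protein was imaged on an Agilent G2565CA scanner at 2-µm resolution. Binding signal is the normalized, background-corrected gProcessedSignal from Agilent software.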

Row | Sequence | binding signal [log2 normalized intensity]
1 | ATGTGGGGCGTGTGTTAGACTTTGGACCTGGCCTAGGGAGATTAGAGTATCGGTCGA | 9.77
2 | CCCCACTGTAGTAAGGGAGTGTGGGGTGGTGCCTAGGGAGATTAGAGTATCGGTCGA | -0.92
3 | CCGTCCTGTCCTGGACTTTCCTTTGTTGGGGCCTAGGGAGATTAGAGTATCGGTCGA | 2.84
4 | AGCATGGAGAAAATTCTGGACCTTCTTATCGCCTAGGGAGATTAGAGTATCGGTCGA | 1.59
5 | AAAAAAAAAAATTACTGACCCTTGCACTGTGCCTAGGGAGATTAGAGTATCGGTCGA | 5.45
6 | TGTGATGTGAAGAGTGTGGACTTTCACCTCGCCTAGGGAGATTAGAGTATCGGTCGA | 8.92
7 | ACTTTGACCTTGGCACTGAAGAATGTCTAAGCCTAGGGAGATTAGAGTATCGGTCGA | 2.09
8 | ACCCCACTTTGGTTCACCGCTCACTGCTCCGCCTAGGGAGATTAGAGTATCGGTCGA | -0.611
9 | GCTGACCTTTGGTCTAAACCTACTTAGATCGCCTAGGGAGATTAGAGTATCGGTCGA | 4.73
10 | GAGGTGGGCCCAGGGTTCTCTGTGACCTTTGCCTAGGGAGATTAGAGTATCGGTCGA | 7.62
11 | CAGCATCTTCACCGTAAAGCCACCCCTTTCGCCTAGGGAGATTAGAGTATCGGTCGA | 2.59
12 | CAACTGACATCTGGAAATGTTTGTAGGGACGCCTAGGGAGATTAGAGTATCGGTCGA | 0.67
13 | GCCATGGACTGCTGACCTTTGAACCCTGAGGCCTAGGGAGATTAGAGTATCGGTCGA | 10.3
14 | ACCAACCTGTCCAAAGGTCATCTGTCACTCGCCTAGGGAGATTAGAGTATCGGTCGA | 6.36
15 | CAAGCTTGATCCAGGATCCTTCTTGACCAGGCCTAGGGAGATTAGAGTATCGGTCGA | 1.18
16 | GAGGAGTGAGAACAGACAAAATTAAGTGATGCCTAGGGAGATTAGAGTATCGGTCGA | -0.842
17 | TCAATGGCCCCAGTGCACGTGCATGAGGCCGCCTAGGGAGATTAGAGTATCGGTCGA | -0.475
18 | CAGATAATTACCTGGACTCTAGAGCCAGACGCCTAGGGAGATTAGAGTATCGGTCGA | 1.75
19 | GGCCAGATAAAGCAGGTTGTACCTTGACCCGCCTAGGGAGATTAGAGTATCGGTCGA | 9.73
20 | CTGACAAGTATCTCGGTCAAACCTTTGACCGCCTAGGGAGATTAGAGTATCGGTCGA | 6.35
21 | CGCATCTGAAGATAAGAGAAGTTGCTCTTTGCCTAGGGAGATTAGAGTATCGGTCGA | 2.63
22 | TATGAGAGAGAGAGAGAGGTGGGCAAAGGTGCCTAGGGAGATTAGAGTATCGGTCGA | 1.33

Row | Sequence | binding signal [log2 normalized intensity]
23 | GGCGCCGCTCTGAGTGACCTTTCACCCGCGGCCTAGGGAGATTAGAGTATCGGTCGA | 7.77
24 | TTAAGATTTGACCCTTGGCCAGGTGCAGTGGCCTAGGGAGATTAGAGTATCGGTCGA | 5.41
25 | GGATAATGTGCCCTTTGTACCTGGGGCAAAGCCTAGGGAGATTAGAGTATCGGTCGA | 5.83
26 | AACTGACACTTGTTTGAATTGTGATAATAAGCCTAGGGAGATTAGAGTATCGGTCGA | 1.04
27 | TGGACTTTGAACCTCTCTTCTTTTTCGTCTGCCTAGGGAGATTAGAGTATCGGTCGA | 7.42
28 | ACCGGCAGAGAGAAGCCACTGCGACCTTTGGCCTAGGGAGATTAGAGTATCGGTCGA | 5.59
29 | TACGTGACCTACTTAGTCTCCAGCCCCCAGGCCTAGGGAGATTAGAGTATCGGTCGA | 4.08
30 | CCAACAGGTGAAGACATGCTGGTGTGTGATGCCTAGGGAGATTAGAGTATCGGTCGA | 0.875
31 | TACTTAGTGTTTTATGTGTATTTACTTATTGCCTAGGGAGATTAGAGTATCGGTCGA | 1.74
32 | CTTGTCTTATCAGCAGGGTCTTTTTGACCTGCCTAGGGAGATTAGAGTATCGGTCGA | 4.79
33 | GCCACGGTCAGCAATGTGGACTTTGTCCTGGCCTAGGGAGATTAGAGTATCGGTCGA | 10.2
34 | CTGTACACTTACAAGTGTACAAAGGTCACTGCCTAGGGAGATTAGAGTATCGGTCGA | 8.53
35 | GGACTTGATCCATTCTACCCCTGTGGTTGAGCCTAGGGAGATTAGAGTATCGGTCGA | 2.5
36 | GAATTCCATCCCAGGTCCACAGTGCACATTGCCTAGGGAGATTAGAGTATCGGTCGA | 2.26
37 | CAGAAGTCATGTCTCATTGCCCCTTGAGCTGCCTAGGGAGATTAGAGTATCGGTCGA | 3.87
38 | GAGTCCAAACTGGGACCTGTGACACTCTGCGCCTAGGGAGATTAGAGTATCGGTCGA | 0.644
39 | TGAATTCTGCAGCAGATGGCCAGCCTTTGGGCCTAGGGAGATTAGAGTATCGGTCGA | -0.939
40 | GGACTTCTCTGCCCTCTTCCCTCTACCTCTGCCTAGGGAGATTAGAGTATCGGTCGA | 1.97
41 | GGGCAGCAAACCTACCTGAACTTTGCCCCAGCCTAGGGAGATTAGAGTATCGGTCGA | 8.83
42 | GTCAGAGTGCTGCATGCAAAAAGGCTGACCGCCTAGGGAGATTAGAGTATCGGTCGA | 1.75
43 | AACCTTTGCCCCAGCTGTCACCCAGCCAGAGCCTAGGGAGATTAGAGTATCGGTCGA | 4.16
44 | GAAGGAGAGAGAGGGAGAGTGGCCTTTGGAGCCTAGGGAGATTAGAGTATCGGTCGA | 4.12

Row | Sequence | binding signal [log2 normalized intensity]
45 | CACCTTCTTTCTCCCAGAGGTCGATCTGATGCCTAGGGAGATTAGAGTATCGGTCGA | 2.25
46 | AGTAACCTGACCCCCAGTGGAATGTGCCCTGCCTAGGGAGATTAGAGTATCGGTCGA | 4.61
47 | AAGGTCACTAATTGGAAGCTCTTTCCCTCCGCCTAGGGAGATTAGAGTATCGGTCGA | 0.732
48 | ATCTTATCAGCAAGGGCATTTGCGTAGGCTGCCTAGGGAGATTAGAGTATCGGTCGA | -0.794
49 | TCTAGATGGGGTTGAGCAGACTAAAGGACTGCCTAGGGAGATTAGAGTATCGGTCGA | -0.482
50 | CTAGCCCCGCCCAGATGTCTGGCTAAGACCGCCTAGGGAGATTAGAGTATCGGTCGA | 3.43
51 | ACCATTAACCCTACAGTCCTGCCACATCCCGCCTAGGGAGATTAGAGTATCGGTCGA | -0.385
52 | ATAGCAAAAGTGACCTTTGCTCCAGTTCCCGCCTAGGGAGATTAGAGTATCGGTCGA | 8.52
53 | AGGAGGCACTGATAAGCGTATTTCAACCTTGCCTAGGGAGATTAGAGTATCGGTCGA | 0.651
54 | ATCTGACCTTTGGTTAACTTCTTAACTTGGGCCTAGGGAGATTAGAGTATCGGTCGA | 3.5
55 | GGGGTCAAAGTCCCCTGAGCTTGAGTCCATGCCTAGGGAGATTAGAGTATCGGTCGA | 6
56 | ACCTTTGTCCTCATTGAGCCCTCCCCTTGTGCCTAGGGAGATTAGAGTATCGGTCGA | 4.38
57 | TAGGTATGCCCCATGGTAAGAACTACAGTTGCCTAGGGAGATTAGAGTATCGGTCGA | 1.21
58 | GACTTTGGTTGGATTTCTTGGCTTCTCTTGGCCTAGGGAGATTAGAGTATCGGTCGA | 0.989
59 | GTTGACCTTTAGTCTCTAGCCCCGCCCAGAGCCTAGGGAGATTAGAGTATCGGTCGA | 5.33
60 | ATCTAGGTGAGGGATGAGGACTTTGATCAGGCCTAGGGAGATTAGAGTATCGGTCGA | 6.79
61 | GGTCCTAAGACTAACCTTTGACCATCCACGGCCTAGGGAGATTAGAGTATCGGTCGA | 6.44
62 | ACACTGGGCTAGAGGTCTTAATCTTTTTACGCCTAGGGAGATTAGAGTATCGGTCGA | 1.15
63 | CTGCCTGCTTGGCCTCTCCACTTGGGTATCGCCTAGGGAGATTAGAGTATCGGTCGA | -0.182
64 | CCTGCCTCTCCTCTGAGCTTCATCCTGACCGCCTAGGGAGATTAGAGTATCGGTCGA | 1.7
65 | CCTGAGAGGCCAGTTTGACCTTTGCATTCTGCCTAGGGAGATTAGAGTATCGGTCGA | 8.31
66 | ATCCTGCCTCCATTAATTAACCTTTGAGCTGCCTAGGGAGATTAGAGTATCGGTCGA | 6.76

Row | Sequence | binding signal [log2 normalized intensity]
67 | TGTTTGAGTTCCAAAGTCCATGTTCATAACGCCTAGGGAGATTAGAGTATCGGTCGA | 5.66
68 | AAGTATCTCGGTCAAACCTTTGACCCTTTAGCCTAGGGAGATTAGAGTATCGGTCGA | 6.9
69 | CTGGACTATGCCTTGAACTTTAAGGCACCTGCCTAGGGAGATTAGAGTATCGGTCGA | 1.67
70 | TCTTCCTAGGCAATCCCATGACCTTTGTACGCCTAGGGAGATTAGAGTATCGGTCGA | 9.08
71 | GTCTTACTGATGGGCAAAGTTTTCAAGAATGCCTAGGGAGATTAGAGTATCGGTCGA | 1.24
72 | GGGTCAGTTTATCTAAGATTCCCCCTACCCGCCTAGGGAGATTAGAGTATCGGTCGA | 4
73 | CTCCCAAATCTTCTTTAAGCTATGTGGTGGGCCTAGGGAGATTAGAGTATCGGTCGA | 0.933
74 | GGGCCCTGACCTCAAGTGACCTTTGACCTCGCCTAGGGAGATTAGAGTATCGGTCGA | 12
75 | CTCTCCAAGCCAGAAAGATGTTTGCCCCAAGCCTAGGGAGATTAGAGTATCGGTCGA | 2.94
76 | AGTAGGCACTATTATCCCCCTATCCCAAGAGCCTAGGGAGATTAGAGTATCGGTCGA | 4.72
77 | ACCTTTATCTGATCAGAAATGTTTGGAATTGCCTAGGGAGATTAGAGTATCGGTCGA | 1.84
78 | GCCCCTGGCTGGGCCCTGACCTCAAGTGACGCCTAGGGAGATTAGAGTATCGGTCGA | 2.6
79 | GTTAGAACAAAGTCCAAATTCCTAACTATGGCCTAGGGAGATTAGAGTATCGGTCGA | 4.38
80 | ATGCAAAGCCCTGGCTGACCTTTAGCCTGGGCCTAGGGAGATTAGAGTATCGGTCGA | 7.69
81 | AGTGTGTAAGTATGCTCACTGACCTCTGCCGCCTAGGGAGATTAGAGTATCGGTCGA | 3.94
82 | AATGTGCCCTTTGACCTCTCTCTCCTAACTGCCTAGGGAGATTAGAGTATCGGTCGA | 7.21
83 | TGTGGTAATAAGTTGGTGGACGCTGGGGAAGCCTAGGGAGATTAGAGTATCGGTCGA | 0.488
84 | AGGAGGAGGTTCCTGGAACTCTGACCTTTGGCCTAGGGAGATTAGAGTATCGGTCGA | 6.98
85 | TCCTTCTTGCTTAGGATAGGGTCAGTCTTTGCCTAGGGAGATTAGAGTATCGGTCGA | 2.48
86 | GCAAAGTTCAACCCTGAATGTGTGCTGGCCGCCTAGGGAGATTAGAGTATCGGTCGA | 1.12
87 | GACTATTTTATTTTCCCCCTTTGAAGTCTGGCCTAGGGAGATTAGAGTATCGGTCGA | 3.2
88 | TTTGGAATTCCCTGCAAGGACAAAGGTCATGCCTAGGGAGATTAGAGTATCGGTCGA | 7.71
